Screening data: PubChem BioAssay, several laboratories
RTF Ca sens inh: cardiac RTF calcium desensitization. 340,000 compounds, 0.12% hits. IANBD-labeled cardiac RTF, Ca2+ fluorescence. inhibition, % at 7.15 µM. P19429+P45379;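 active means inhibition above the mean inhibition of all tested compounds plus 3 SD, cut at about 17% in these data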;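 further: assay run at fixed EC70 calcium of 1.6 mM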
C-LANA FP: KSHV C-LANA DNA binding inhibition; 340,000 compounds, 0.078% hits; inhibition, % at 9 µM; AID 504423; MBP-C-LANA/FAM-LBS DNA binding, fluorescence polarization;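 active means highest replicate inhibition at or above 60% at 9 µM, even if other replicates fall short; inactive means all replicates below 60% inhibition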;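 further: 0% = neutral control wells and 100% = 4 µM acridine orange control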
cardiac RTF act: cardiac RTF calcium sensitization; 340,000 compounds, 0.24% hits; IANBD-labeled TnC RTF fluorescence at EC20 calcium; 0% EC20 calcium, 100% full calcium; activation, % at 7.2 µM; P19429+P45379;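 active means activation above the mean over all tested compounds plus 3 SD, cut at about 30% in these data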;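 further: rise in fluorescence read as greater calcium sensitivity of cardiac thin filaments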
Keap1 Nrf2 FP: Keap1-Nrf2 (human) interaction inhibition. Keap1 Kelch-Nrf2 peptide fluorescence polarization, 1536-well. 340,000 compounds, 0.15% hits. inhibition, % at 9.4 µM. AID 504523. Q14145; in the data active means inhibition above about 12%;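 further: human Keap1 Kelch domain with fluorescein labeled Nrf2 9mer peptide probe; 0% = neutral control wells and 100% = peptide positive control; higher means more block of Keap1 binding to Nrf2 peptide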
eLon inh: inhibits E. coli Lon protease | purified E. coli Lon protease, fluorescence polarization | inhibition, % at 7.94 µM | 360,000 compounds, 0.42% hits; in the data active means inhibition above about 13%, passing the limit was not always enough;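 further: 0% = enzyme with probe and DMSO and 100% = no enzyme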
Target sequence (P0A9M0 whole entry, looked up): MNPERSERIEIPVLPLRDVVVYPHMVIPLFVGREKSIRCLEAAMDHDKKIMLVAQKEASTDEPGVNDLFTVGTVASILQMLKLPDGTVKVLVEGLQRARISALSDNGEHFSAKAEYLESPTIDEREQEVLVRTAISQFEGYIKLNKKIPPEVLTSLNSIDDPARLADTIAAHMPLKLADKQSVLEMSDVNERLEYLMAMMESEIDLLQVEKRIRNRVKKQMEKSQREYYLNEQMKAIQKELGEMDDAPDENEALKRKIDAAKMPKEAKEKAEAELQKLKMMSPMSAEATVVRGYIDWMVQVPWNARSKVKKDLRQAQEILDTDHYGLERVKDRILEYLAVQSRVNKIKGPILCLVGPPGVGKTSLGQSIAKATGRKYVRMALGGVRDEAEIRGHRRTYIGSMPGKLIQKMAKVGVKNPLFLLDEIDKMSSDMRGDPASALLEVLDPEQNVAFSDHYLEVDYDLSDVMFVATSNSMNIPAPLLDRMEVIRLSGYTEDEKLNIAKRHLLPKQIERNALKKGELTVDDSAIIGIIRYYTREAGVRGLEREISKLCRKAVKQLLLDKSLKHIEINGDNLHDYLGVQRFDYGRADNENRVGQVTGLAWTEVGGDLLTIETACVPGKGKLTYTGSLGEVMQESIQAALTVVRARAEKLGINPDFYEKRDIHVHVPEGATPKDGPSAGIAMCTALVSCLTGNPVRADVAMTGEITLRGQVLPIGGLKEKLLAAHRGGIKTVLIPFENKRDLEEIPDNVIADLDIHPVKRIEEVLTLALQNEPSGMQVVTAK
RTF Ca inh conf: confirmation of inhibitors of cardiac thin filament calcium sensitivity | shares compounds with RTF Ca sens inh | reconstituted cardiac thin filaments, calcium sensitivity fluorescence | inhibition, % at 7.15 µM | 360 compounds, 8% hits; in the data active means inhibition above about 18%
* = called active by the depositor; i = inactive; / = no result shown. The list is not random: actives were taken first. Their share in the collection is about 0.82%.

SMILES	RTF Ca sens inh	C-LANA FP	cardiac RTF act	Keap1 Nrf2 FP	eLon inh	RTF Ca inh conf
Cc1cc(C)c(SSc2nnnn2-c2ccccc2)c(C)c1	/	/	/	/	5	/
COc1cccc(C(=O)Nc2cccc(C(=O)N3CCOCC3)c2)c1	21*	0	-7	-1	-2	-2
COc1ccccc1NCC(=O)N/N=C/c1c(O)ccc2ccccc12	0	3	-3	0	-233	/
COc1ccc(NC(=O)CSc2ncccn2)cc1S(=O)(=O)N1CCCCC1	-4	-3	-1	3	-22	/
CC(=O)Oc1ccc(C)cc1-n1nc2ccccc2n1	20*	0	0	-1	-6	-7
O=S(=O)(c1ccc2ncn(O)c2c1)N1CCOCC1	22*	1	-2	-1	14	-9
O=C(Nc1cccc(C(F)(F)F)c1)c1cccc(NS(=O)(=O)c2ccc(O)c(C(=O)O)c2)c1	-4	0	-5	3	3	/
O=C(COc1ccccc1Cl)Nc1ccc2c(c1)OCO2	19*	-1	-5	-1	5	-3
CCCCN1C(=O)/C(=C/C=C2\SCCN2C)SC1=S	-205	-14	115*	-186	i	/
COc1ccccc1N(CC(=O)N/N=C/c1c(O)ccc2ccccc12)S(C)(=O)=O	26*	1	-6	1	-2	11
O=c1c2ccccc2nc(/C=C/c2ccccc2)n1CCCO	3	-3	-9	2	18	/
COc1cc(C(=O)Nc2ccn(C)n2)ccc1OC(F)F	1	7	-1	3	-5	/
Cn1c(Cn2cnc([N+](=O)[O-])n2)nnc1SCC(=O)Nc1ccccc1	17*	1	-1	1	5	-1
O=C1c2ccccc2NC(c2cn[nH]c2-c2ccccc2)N1O (stereo unspecified)	-10	-1	5	4	-16	/
O=C(O)/C=C/C(=O)Nc1ccc(S(=O)(=O)N2CCCC2)cc1	1	-3	4	-5	-2	/
CCO/C(C)=N/Oc1cc(OC)cc(OC)c1	/	/	/	/	-2	/
COc1ccc(CN(C)CC(=O)Nc2ccc(SC(F)F)cc2)cc1OC	20*	-1	5	2	11	3
Cc1c(Cl)c(=O)n2c(=O)c(Cl)c(C)n12	2	5	2	5	0	/
NCCNC(=O)Cc1ccc(NC(=O)Cc2ccc(Nc3ncnc4c3ncn4[C@@H]3O[C@H](CO)[C@@H](O)[C@H]3O)cc2)cc1	23*	-2	-4	0	-2	-3
Cc1ccccc1Cn1ccc(NC(=O)c2cnn3c2NC(c2ccccc2)CC3C(F)(F)F)n1 (stereo unspecified)	-3	0	9	-7	22*	/
CC1CCCCN1C(=O)Cn1cnc2cc([N+](=O)[O-])ccc2c1=O (stereo unspecified)	18*	-1	-2	6	10	-5
Nc1ncnc2c1ncn2[C@@H]1O[C@H](CNCc2ccc(OCC(=O)Nc3nccs3)cc2)[C@@H](O)[C@H]1O	-3	0	2	-3	-6	/
Cc1cc2cc(CNC(=O)c3ccc4c(c3)OCO4)ccc2n1C	-7	1	-2	2	25*	/
O=C(CCNS(=O)(=O)c1ccccc1F)OCc1ccccc1Cl	-2	3	2	0	-9	/
O=S1(=O)CC(N2CCN(CCO)CC2)CN1Cc1cn(Cc2ccc(F)cc2)nn1 (stereo unspecified)	/	/	/	/	2	/
SMILES	RTF Ca sens inh	C-LANA FP	cardiac RTF act	Keap1 Nrf2 FP	eLon inh	RTF Ca inh conf
COc1ccc(CC(=O)NCC(=O)N/N=C/c2ccc(C)o2)cc1	-13	1	-3	0	-8	/
Cc1ccc(Nc2nc(N)nc(CN3CCN(C)CC3)n2)cc1	18*	0	-2	3	4	-6
CCCCC(CC)CO (stereo unspecified)	-4	1	4	0	-14	/
O=C(O)CN1C(=O)/C(=C\c2cc(Br)ccc2OCc2ccc([N+](=O)[O-])cc2)SC1=S	1	78*	-15	1	-12	/
O=C(Nc1ccc(N=Nc2ccccc2)c(NC(=O)C2CCCO2)c1)C1CCCO1 (stereo unspecified)	21*	-1	-6	-1	0	-1
O=[N+]([O-])c1nn(-c2ccc3c(c2)OCCO3)n(O)c1=NCCC1=CCCCC1	18*	-1	-2	1	2	2
CCOC(=O)c1[nH]c(C)c(C(=O)OC)c1C	3	2	-3	-1	12	/
O=C(OCCN1C(=O)c2ccccc2C1=O)c1cc(S(=O)(=O)N2CCOCC2)ccc1Cl	-7	-1	4	2	8	/
O=C(Nc1cc(S(=O)(=O)N2CCOCC2)ccc1N1CCCC1)C1CC1	19*	1	-4	-1	-2	-3
O=C(Nc1ccccc1OC(F)F)c1ccc(-n2cncn2)c([N+](=O)[O-])c1	87*	1	5	-4	-6	-5
Cc1cccc(NC(=O)CCN2CCCC(C)C2)c1 (stereo unspecified)	59*	1	7	2	-2	-5
NC(=O)CSc1oc(-c2ccco2)nc1S(=O)(=O)c1ccc(F)cc1	18*	2	-3	2	-4	-2
CN(C)C(=O)CCc1ccc2c3c([nH]c2c1)[C@]1(CCC2CCCC2)[C@@H](C(=O)N2CCOCC2)C[C@H](CC(=O)NCCc2ccccn2)C(=O)N1CC3	-3	4	-4	4	-1	/
c1ccc(Cc2nnc3n2CCCCC3)cc1	-13	-1	-4	3	-6	/
CCN(Cc1ccccc1)C(=O)CN1C(=O)COc2ccc(S(=O)(=O)NC3CCCC3)cc21	-5	-2	2	-3	3	/
O=C(N1CCOCC1)N1[C@H](COCc2ccccc2)C=CS1(=O)=O	/	/	/	/	-3	/
COc1ccccc1Nc1ccc2c(O)cc(S(=O)(=O)O)cc2c1	18*	119*	-24	8	5	4
O=C(COc1ccc(Br)cc1Br)NC(=S)N1CCCc2ccccc21	17*	0	0	-2	7	-3
O=S1(=O)CC(N2CCN(CCO)CC2)CN1Cc1cn(Cc2ccccc2)nn1 (stereo unspecified)	/	/	/	/	-4	/
Cc1cc(C(=O)NC2CCCc3c2cnn3-c2cccc(C)c2C)n(C)n1 (stereo unspecified)	-8	0	-1	-3	-20	/
COc1cc2ccccc2ccc1=NO	0	-1	0	-6	2	/
COC(=O)N/N=C(\C)c1ccc(OC(F)F)cc1OC(F)F	17*	0	1	5	-7	-6
COCCN(C(=O)COC(=O)c1cc2c(s1)CCC2)c1c(N)n(Cc2ccccc2)c(=O)[nH]c1=O	20*	26	-27	6	-11	16
C=C1c2cccc(O)c2C(=O)C2C(=O)[C@]3(O)C(=O)C(C(N)=O)C(=O)[C@@H](N(C)C)[C@@H]3[C@@H](O)[C@H]12 (stereo partly specified)	61*	126*	-28	12*	13	11
COc1ccccc1NC(=S)N(Cc1ccccn1)Cc1ccccc1Cl	17*	1	-1	2	4	2
